This is a sample that favours compounds with a hit; in the whole collection about 20% have one here.
CHX counter – affects cycloheximide protein synthesis inhibition readout, counter-screen; cell reporter, cycloheximide protein synthesis inhibition counterscreen; actives 12% (n = 300,000); max response, %; in the data active means max response mostly above about 13%, no sharp cut-off; inactive means mostly below about 14%; further: read at 38.3 µM for the half of the compounds with a filed dose; 0% is about no effect
Pf growth 48h – inhibits P. falciparum growth in the first generation, 48 h | P. falciparum luciferase growth in erythrocytes, 48 h | Potency, µM (highest dose often 28.7 µM), inactives show top-dose activity change, negative = inhibition, hits mostly inhibitors | actives 5.9% (n = 310,000) | AID 504832; further: potency means the concentration at half of the fitted maximal effect; on the % scale 0 is the no-effect control and ±100 the full control effect
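Compounds are pin-transferred into medium, infected erythrocytes (2% hematocrit, 0.1% parasitemia final) are added, and plates sit one parasite generation at 37 C in 5% CO2. Detection reagent is then added and luminescence measured.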
Pf growth 96h – inhibits malaria parasite growth, 96 h. P. falciparum luciferase reporter growth, 96 h. Potency, µM (doses to about 28.7 µM), for the others: at the top dose activity change, negative = inhibition, hits mostly inhibitors. actives 6.9% (n = 320,000); further: potency means the concentration at half of the fitted maximal effect; on the % scale 0 is the no-effect control and ±100 the full control effect
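Two-generation exposure (96 h) targets delayed-death phenotype. Reporter parasites carrying integrated firefly luciferase, in red cells at 2% hematocrit and 0.05% parasitemia final, kept at 37 C, 5% CO2; luminescence loss indicates inhibition.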
Shiga inhibitor – Shiga toxin inhibition; actives 9.2% (n = 290,000); AID 2315; inhibition, % at 38.7 µM; Vero cells, Shiga toxin protein synthesis inhibition reporter; in the data active means inhibition mostly above about 28%, no sharp cut-off; inactive means mostly below about 43%; further: 0% is about no effect
HCMV antiviral – blocks human cytomegalovirus replication | HFF cells, HCMV-luciferase reporter, 72 h; stronger effect = lower value | activity change, negative = inhibition, % at 57.5 µM | actives 4.5% (n = 410,000); in the data active means activity change below about -60%; inconclusive means no clear call, values can overlap the other calls; inactive means above about -39%; further: on the % scale 0 is the no-effect control and ±100 the full control effect
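After 16 h attachment at 37C, HFF cells received test compound and HCMV-luciferase (1 PFU/cell); reporter luminescence read 72 h later, data normalized against buffer-only and known inhibitor Salinomycin.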
Starred values were filed as active, the others as inactive. Unless noted, the call rests on the fitted dose curve; in most records, active means well fitted inhibition curve with a large enough effect; inconclusive means small, poorly fitted or top-dose-only effect, or another doubt; inactive means no such curve, though single readings can be large or run the other way.

Results for Cn1c(CN2CCCCC2)nc2cc(NC(=O)c3ccccc3)ccc21 ?
CHX counter: 36*; Pf growth 48h: inconclusive; Shiga inhibitor: 51*; HCMV antiviral: -60*

Results for O=c1/c(=C\c2cccn2-c2ccccc2)sc2nc3ccccc3n12 ?
CHX counter: 21; Pf growth 48h: 17%; Pf growth 96h: 15%; Shiga inhibitor: 28*; HCMV antiviral: -33

What do the screens show for `CC1Cc2ccccc2N1C(=O)COC(=O)/C=C/c1ccc(F)cc1` (configuration not stated)?
Pf growth 48h: 9%; Pf growth 96h: 38%; HCMV antiviral: 28

How did CCCOc1ccc(-c2nnn(CC(=O)N3CCC(C)CC3)n2)cc1 do in these assays?
CHX counter: 10; Pf growth 96h: -5%; Shiga inhibitor: -14; HCMV antiviral: -24

How did CN1C(=O)N(CC(=O)N2CCN(S(=O)(=O)c3ccc(Cl)s3)CC2)C(=O)C12CCCCC2 do in these assays?
Pf growth 48h: inconclusive; Pf growth 96h: inconclusive; HCMV antiviral: -39

What do the screens show for `CSc1nnc(-c2ccc(Cl)cc2Cl)o1`?
CHX counter: 52*; Pf growth 48h: 135%; Shiga inhibitor: 91; HCMV antiviral: 5

How did CCOc1ccccc1OCCCCOc1ccccc1F do in these assays?
CHX counter: -2; Pf growth 48h: -6%; Pf growth 96h: -5%; Shiga inhibitor: -10; HCMV antiviral: 22

Results for CCCN1CCN(CCCNC(=O)C2CCCN(c3nc4ccc(OCC)cc4s3)C2)CC1 (configuration not stated) ?
CHX counter: 0; Pf growth 48h: -2%; Pf growth 96h: 13%; Shiga inhibitor: 12

Results for COCCCNC(=S)NCCc1ccc(F)cc1 ?
CHX counter: 26; Pf growth 48h: 56%; Pf growth 96h: -16%; Shiga inhibitor: 45*; HCMV antiviral: 15

Results for CCOC(=O)c1nnc2c(-c3ccc(OC)cc3)c(C)nn2c1N ?
HCMV antiviral: -3

How did O=C(O)c1ccccc1NC(=O)C1CCCO1 (configuration not stated) do in these assays?
CHX counter: 23; Pf growth 48h: 6%; Pf growth 96h: 89%; Shiga inhibitor: -29; HCMV antiviral: -24

How did COc1cc([N+](=O)[O-])ccc1NC(=O)NCc1ccccn1 do in these assays?
CHX counter: 12*; Pf growth 48h: -2%; Pf growth 96h: 16%; Shiga inhibitor: 4; HCMV antiviral: -19

How did COC(=O)[C@]12CCCCC=C1N(Cc1ccc(Cl)cc1Cl)C(=O)[C@H](CC(=O)NCc1ccccc1)C2 do in these assays?
HCMV antiviral: 6

Results for Cc1ccc(CNC(=O)Cc2csc3ccccc23)cc1 ?
HCMV antiviral: 60

Results for CCc1ccccc1NC(=S)N(CCc1ccncc1)C(C)C ?
CHX counter: -6; Pf growth 48h: -13%; Pf growth 96h: -21%; Shiga inhibitor: -9; HCMV antiviral: -93*

Results for COc1cc2nc(Nc3ccc(C)c(C)c3)nc(N)c2cc1OC ?
CHX counter: 8; Pf growth 48h: 0.52µM*; Pf growth 96h: 1%; Shiga inhibitor: 19; HCMV antiviral: inconclusive

What do the screens show for `CCCc1nc2ccccc2c(C(=O)OCC(=O)Nc2ccc(S(=O)(=O)N3CCOCC3)cc2)c1CC`?
CHX counter: -3; Pf growth 48h: 15µM*; Shiga inhibitor: -3; HCMV antiviral: 30

Results for O=C(N/N=C/c1cccnc1)c1ccc(F)cc1 ?
CHX counter: 11*; Pf growth 48h: 42%; Pf growth 96h: 12%; Shiga inhibitor: 38; HCMV antiviral: -32

Results for N#Cc1c(Nc2ccc(Cl)cc2)s[nH]c1=O ?
CHX counter: -3; Pf growth 48h: 2%; Pf growth 96h: 0%; Shiga inhibitor: -8; HCMV antiviral: -66*

How did CC(C)Cc1nn2c(=O)cc(COC(=O)c3ccccc3NC(=O)C3CCCCC3)nc2s1 do in these assays?
HCMV antiviral: 36

How did CC(=O)Nc1ccc(C2=NNC(=Nc3cccc(S(=O)(=O)N(C)C)c3)SC2)cc1 do in these assays?
CHX counter: -2; Pf growth 48h: inconclusive; Pf growth 96h: inconclusive; Shiga inhibitor: -8
